From PubChem BioAssay (Tox21)
Inconclusive results are not listed. Active and inactive are the calls of the source. Calls come from the whole dose curve; as a rule, active = well fitted inhibition curve with a large enough effect in the signal ratio in the repeat runs (not every such curve was filed as active); inconclusive = weak or mixed curves, or effect the other way; inactive = no such curve, though single readings can be large or run the other way; the % refers to the signal ratio.

molecular target: Bile acid receptor (Homo sapiens) (UniProt Q96RI1); experiment: qHTS assay to identify small molecule antagonists of the farnesoid-X-receptor (FXR) signaling pathway (AID 743217); conditions: HEK293T FXR-UAS-bla, beta-lactamase ratio, CDCA-stimulated, 16 h; series mostly up to 62.6 µM
Sequence (Q96RI1 whole entry, looked up): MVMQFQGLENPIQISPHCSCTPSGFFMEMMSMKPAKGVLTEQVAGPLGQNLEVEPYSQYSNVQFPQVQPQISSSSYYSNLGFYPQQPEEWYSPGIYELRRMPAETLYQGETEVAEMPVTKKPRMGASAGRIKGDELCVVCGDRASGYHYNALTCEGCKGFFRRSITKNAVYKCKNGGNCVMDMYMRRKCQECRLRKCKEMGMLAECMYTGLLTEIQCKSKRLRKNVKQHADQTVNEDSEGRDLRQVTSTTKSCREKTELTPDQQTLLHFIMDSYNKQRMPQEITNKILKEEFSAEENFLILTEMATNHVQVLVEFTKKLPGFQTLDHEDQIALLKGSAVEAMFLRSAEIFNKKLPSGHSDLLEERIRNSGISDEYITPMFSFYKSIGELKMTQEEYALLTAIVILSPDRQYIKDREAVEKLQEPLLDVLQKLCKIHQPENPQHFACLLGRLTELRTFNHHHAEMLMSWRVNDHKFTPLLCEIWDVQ
From the text: U.S. Tox21 Program National Center for Advancing Translational Sciences [NCATS] NIH Chemical Genomics Center [NCGC] U.S. Environmental Protection Agency [EPA] National Institutes of Environmental Health Sciences [NIEHS] National Toxicology Program [NTP] U.S. Food and Drug Administration [FDA] Tox21 Assay Overview: The farnesoid-X-receptor (FXR), a nuclear hormone receptor, is highly expressed in liver, intestine, kidney and adrenal cortex. Natural ligands of FXR are the bile acids (Cholic acid, Chenodeoxy cholic acid etc). FXR is an important regulator of diverse metabolic pathways, including the bile acid homeostasis, lipid and glucose metabolisms. FXR regulates the expression of target genes by binding either as a monomer or as a heterodimer with the retinoid X receptor (RXR). Numerous studies have reported that FXR exerts protective function during cholestasis, diabetes, liver regeneration, and cancer. To identify compounds that inhibit FXR signaling, GeneBLAzer FXR-UAS-bla HEK 293T cell line (Invitrogen, Carlsbad, CA) containing a beta-lactamase reporter gene under the control of a UAS response element was used to screen the Tox21 10K compound library.
Tox21 Assay Protocol Summary: FXR-bla cells were dispensed at 5000 cells/5uL/well in 1536-well black wall/clear bottom plates using a Multidrop Combi (Thermo Fisher Scientific, Waltham, MA) dispenser. After the assay plates were incubated at 37C and 5% CO2 for 5 h, 23 nL of compounds dissolved in DMSO, positive controls or DMSO only was transferred to the assay plate by a Pintool station (Kalypsys, San Diego, CA), followed by addition of 1 uL Chenodeoxycholic acid (50 uM, final concentration in the wells). The assay plates were incubated at 37C for 16 h. After 1 uL of LiveBLAzerTM B/G FRET substrate was added using a Bioraptr Flying Reagent Dispenser (FRD) workstation (Beckman Coulter, Indianapolis, IN), the plates were incubated at room temperature for 2 h, and fluorescence intensity was measured by an Envision plate reader (PerkinElmer, Shelton, CT).

Row | SMILES | outcome
1 | COc1cc(C(=O)OC(COCCC(C)C)CN2CCOCC2)cc(OC)c1OC (stereo not given) | inactive
2 | CC1=NN(c2cc(S(=O)(=O)O)ccc2Cl)C(=O)C1N=Nc1ccccc1 (stereo not given) | inactive
3 | CC(=O)C1CCCCC1=O (stereo not given) | inactive
4 | Cc1ccc(-c2ncc(Cl)cc2-c2ccc(S(C)(=O)=O)cc2)cn1 | inactive
5 | CCN1CCOCC1 | inactive
6 | c1ccc(Cc2ccccc2)cc1 | inactive
7 | CC(=O)N1C[C@H](O)C[C@H]1C(=O)O | inactive
8 | Cc1nc(C2CCCCC2)c(-c2ccc(S(N)(=O)=O)c(F)c2)o1 | inactive
9 | CC(N)C12CC3CC(CC(C3)C1)C2 (stereo not given) | inactive
10 | COc1c(N2CCNC(C)C2)c(F)cc2c(=O)c(C(=O)O)cn(C3CC3)c12 (stereo not given) | inactive
11 | CC12CCC(C(=O)C1=O)C2(C)C (stereo not given) | inactive
12 | CCCCc1ccc2c(n1)[C@@H](c1ccc(OC)cc1C[C@H](C)C(=O)O)[C@H](C(=O)O)[C@H]2c1ccc2c(c1)OCO2 | inactive
13 | CCOCC(C)O (stereo not given) | inactive
14 | CCCCc1nc(Cl)c(CO)n1Cc1ccc(-c2ccccc2-c2nn[nH]n2)cc1 | inactive
15 | CNC(=O)Nc1ccc(Cl)c(Cl)c1 | inactive
16 | C=C(C)C(=O)OCCOCCOCCOCCOC(=O)C(=C)C | inactive
17 | Clc1cc(Cl)c(Cl)nc1Cl | inactive
18 | CC(C#N)(CCC(=O)O)N=NC(C)(C#N)CCC(=O)O (stereo not given) | inactive
19 | Nc1c2c(nc3c1CCC3)CCCC2 | inactive
20 | CC(C)C[C@@H](N)C(=O)O | inactive

Row | SMILES | outcome
21 | NC(=O)N[C@@H](CCC(=O)O)C(=O)O | inactive
22 | N[C@H](C(=O)O)[C@@H](O)c1ccc(O)c(O)c1 | inactive
23 | NC(=O)NC1N=C([O][Al])NC1=O (stereo not given) | inactive
24 | CCN[C@H]1C[C@H](C)S(=O)(=O)c2sc(S(N)(=O)=O)cc21 | inactive
25 | CNCCO | inactive
26 | C[N+]12CCC(CC1)C(OC(=O)C(O)(c1ccccc1)c1ccccc1)C2 (stereo not given) | inactive
27 | CC(C)(C)C(=O)c1ccccc1 | inactive
28 | O=C1NC(=O)C2CC=CCC12 (stereo not given) | inactive
29 | CC(C)(C)c1ccc(-c2ccc(C(C)(C)C)cc2)cc1 | inactive
30 | C[N+]1(CC2COC(c3ccccc3)(c3ccccc3)O2)CCCCC1 (stereo not given) | inactive
31 | CC(CC=O)CC(C)(C)C (stereo not given) | inactive
32 | C=CCOCC(O)CO (stereo not given) | inactive
33 | CN(C)CCCN(C)CCCN(C)C | inactive
34 | CN1C(C)(C)CC(O)CC1(C)C | inactive
35 | C=COC(=O)C(C)(CC)CCC(C)C (stereo not given) | inactive
36 | C=C(C)C(=O)OCC1CCCO1 (stereo not given) | inactive
37 | Nc1ccn([C@@H]2O[C@H](CO)[C@@H](O)C2O)c(=O)n1 (stereo not given in full) | inactive
38 | CCOC(=O)C1=NOC(c2ccccc2)(c2ccccc2)C1 | inactive
39 | Cc1coc2ccccc2c1=O | inactive
40 | CCO[Si](OCC)(OCC)c1ccccc1 | inactive
